Results as given in article PMC9574860, “Chemical Toolkit for PARK7: Potent, Selective, and High-Throughput” (Journal of Medicinal Chemistry, 2022).
About 400 (5.1%) of roughly 7,900 compounds showed an effect of 50% or more. Shown is part of a subset that was picked to be rich in strong results.

target: Parkinson's disease protein 7 (PARK7/DJ1) (human, UniProt Q99497); test: primary screen, percent inhibition; read as competition with a fluorescent probe by fluorescence polarization; higher = more effect of the substance; conditions: 100 µM
Procedure, shortened: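 Covalent fragments at 100 μM final were incubated 2 h with 0.2 μM PARK7, then 20 nM probe JYQ-107 added for a further 2 h. Fluorescence polarization read at 480/520 nm; relative FP loss versus reference controls gave remaining enzyme activity.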

Sequence of Parkinson's disease protein 7 (PARK7/DJ1) (Q99497 whole entry, looked up, the tested form may be a part): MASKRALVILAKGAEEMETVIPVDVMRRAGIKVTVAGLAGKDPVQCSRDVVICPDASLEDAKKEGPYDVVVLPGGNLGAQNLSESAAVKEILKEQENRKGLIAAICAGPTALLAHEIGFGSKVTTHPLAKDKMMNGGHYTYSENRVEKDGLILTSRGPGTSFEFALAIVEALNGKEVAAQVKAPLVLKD

SMILES	Inhibition %
O=C(Nc1cccc(S(=O)(=O)F)c1)C1(CF)CCC1	95.8%
Cc1nc(C#N)c(NC(=O)CSCC2CCCCO2)o1 (stereo not drawn)	12.5%
O=C1CCCN1CCCl	5.09%
CN(c1cnn(C)c1)S(=O)(=O)c1ccccc1S(=O)(=O)F	98.1%
CC1CC1C(=O)N1CCC(CS(=O)(=O)F)CC1 (stereo not drawn)	25.9%
O=C(CCl)Nc1nc(-c2cccs2)cs1	11.6%
N#Cc1ncn(CC(=O)N(C2=CCCCC2)C2CC2)n1	29.4%
CCOc1cc(C)c(Cl)cc1S(=O)(=O)n1cnc(C)c1	5.28%
O=c1onc(-c2cccnc2)n1C1C=CCCC1 (stereo not drawn)	54.8%
CN(Cc1ccc(N(C)C)cc1)C(=O)CCl.Cl	71.3%
Cl.O=C(CCl)Nc1ccc(N2CCCCC2)cc1	89.3%
COc1ccc(-c2nc(C#N)c(N3CCCC3)o2)cc1	5.17%
CCN(C(=O)CCl)c1ccc(F)cc1	31.3%
COc1cc(C)c(C)cc1S(=O)(=O)n1cnc(C)c1	6.69%
O=C(CC1SC(=O)NC1=O)Nc1ccc(Cl)cc1 (stereo not drawn)	95.7%
COCc1ccc(SC(=O)N(C)C)cc1	7.64%
CN(C)C(=O)c1csc(C(=O)CCl)c1	67.8%
O=C1CCN1c1ccc(O)cc1	5.37%
N#Cc1ccncc1C(=O)O	12.3%
CC(C)NC(=O)C(C#N)=Cc1cccc(O)c1	19.6%
COc1ccc(C(C)(C)C)cc1S(=O)(=O)n1ccnc1C	7.71%
C=CC(=O)Nc1ccc2occc2c1	9.28%
Cc1cc(C(=O)CCl)c(C)n1C1CCS(=O)(=O)C1 (stereo not drawn)	35.7%
O=C(CCl)NCc1ccc(N2CCCC2)cc1	0.611%

SMILES	Inhibition %
C=CC(=O)NCC1CCCc2ccccc21 (stereo not drawn)	4.88%
CN(C)c1ccc(CNC(=O)n2ccnc2)cc1	97%
Cc1nccc(NS(=O)(=O)c2ccc(S(=O)(=O)F)cc2)n1	57.9%
Cc1cccc(NC(=O)CCl)c1	8.99%
O=S(=O)(F)CCSc1nc2ccccc2o1	70.3%
O=C(CCl)NC(=O)Nc1ccc2c(c1)OCCO2	7.05%
CC(C)c1nc(C(C)Nc2ccc(C#N)nc2)cs1 (stereo not drawn)	3.63%
C=CC(=O)N1CCC(Oc2cccnc2N2CCCC2)C1 (stereo not drawn)	13.2%
C=CC(=O)N1CCSC2(CCC2)CC1	10.9%
C=CC(=O)Nc1ccc(=O)n(C)c1	54.1%
C=CC(=O)N(C)Cc1cnc(N(C)C)nc1	5.02%
N#CN(Cc1nnc(C2CCC2)o1)c1ccc(F)c(Cl)c1	-0.412%
Cn1cc(C(=O)CCl)nn1	3.33%
CC1CC(N2CCc3c(nc(C4CC4)n3C)C2)C(=O)O1 (stereo not drawn)	5.37%
O=C(Cc1ccc(S(=O)(=O)F)cc1)Nc1ccccc1Cl	12.8%
O=C(CCCl)N1CCN(c2ncccn2)CC1	3.8%
O=C1CCC(CN2CCc3[nH]c4ccc(F)cc4c3C2)O1 (stereo not drawn)	21.1%
Cc1ccc(C=CS(=O)(=O)Nc2cnn(CCO)c2)cc1	14.7%
Cl.O=C(CCl)c1ccncc1	95.3%
O=C(CCl)NCC1CCCO1 (stereo not drawn)	5.15%
O=C(c1ccccc1)N1CCN(C(=O)n2ccnc2)CC1	2.18%
CC(C)(C)C(=O)NNS(=O)(=O)c1cccc(S(=O)(=O)F)c1	97.2%
CC1(C)OB(c2cnc3ccnn3c2)OC1(C)C	5.87%
N#Cc1ccc(NCC2CCN(CC(F)(F)F)C2)cn1 (stereo not drawn)	5.73%

SMILES	Inhibition %
c1cc2ccc(OCC3CO3)cc2[nH]1 (stereo not drawn)	5.75%
O=C(O)C1CC(O)CN1C(=O)C=Cc1ccc(F)cc1 (stereo not drawn)	2.28%
Cc1cc(C(=O)CCl)c(C)n1-c1ccon1	82.8%
O=C(CCl)Nc1cccnc1N1CCCC1	18.8%
Cl.O=C(CCl)Nc1ncc[nH]1	1.78%
COc1cccc(NC(=O)CCl)c1	19.1%
O=C(CCl)N1CCC(Cc2ccccc2)CC1	31.1%
CC1CC1C(=O)N1CCCC(CS(=O)(=O)F)C1 (stereo not drawn)	71.5%
O=c1onc(-c2cnccn2)n1Cc1cccc(F)c1	-2.87%
Sc1nc2ccccc2nc1S	8.25%
Cn1cc(S(=O)(=O)Oc2cnc3ccccc3c2)cn1	6.55%
C=CC(=O)Nc1ccc(S(=O)(=O)N2CCCC2)cc1	8.4%
Cn1nncc1C(=O)CCl	82.2%
Cc1ccccc1CC(=O)NNC(=O)CCl	24%
C#CC(=O)Nc1ccc(CC(=O)O)cc1	0.397%
Cc1ccc(NC(=O)CCl)cc1C	34.8%
C=CC(=O)N(C)CC(=O)Nc1cc(C)c(=O)n(C)c1	54.5%
C=CC(=O)NC1COc2cc(Cl)ccc2C1 (stereo not drawn)	6.51%
Cc1ccc(Oc2ccc(NC(=O)CCl)cc2)cc1	36.3%
Cc1ccc(NC(=O)CCl)cc1S(=O)(=O)N(C)C	10.4%
CN(C(=O)C(C#N)=Cc1ccco1)c1ccc(F)cc1	8.11%
Cc1ccc(C=C(C#N)S(C)(=O)=O)s1	6.48%
CC1(C)OB(c2ccc3cc(N)ccc3c2)OC1(C)C	87.8%
Cl.O=C(CCl)Nc1cccnn1	26.1%

SMILES	Inhibition %
N#Cc1ccc2[nH]ccc2n1	18.7%
C=CC(=O)NCCN1C(=O)CNC1=O	12.9%
Cc1cc(C(=O)CCl)c(C)n1C1CC1	65%
N#Cc1c(-c2ccccc2)nc(S)[nH]c1=O	13.2%
CNC(=O)Oc1noc(C)c1C	84.8%
CC(=O)c1ccc(N2CCN(C(=O)CCl)CC2)c(F)c1	11%
CN(Cc1cc(C#N)ccc1F)C(=O)CCl	50.3%
C=CC(=O)N1CCC(CC(=O)NC)CC1	5.8%
O=C(CCl)Nc1ccc(Cl)cc1Cl	18%
CCC1(C)NC(=O)N(NC(=O)CCl)C1=O (stereo not drawn)	9.56%
CCOc1cc(C)c(C(C)C)cc1S(=O)(=O)n1ccnc1	6.3%
O=C(CS)Nc1ccc(F)cc1	5.25%
C=CCNC(=O)C(C#N)=Cc1cccc(O)c1	4.34%
C=CC(=O)N1CC(C)OC2(CCOC(C)C2)C1 (stereo not drawn)	9.19%
CN(Cc1ccc(Cl)cc1)C(=O)CCl	48.5%
COc1ccc(N(CC(F)(F)F)C(=O)CCl)cc1	36.5%
CN(C)S(=O)(=O)c1ccc2c(c1)CCCN2C(=O)CCl	8.14%
COc1ccc(S(=O)(=O)n2ccc(C)n2)cc1C	2.32%
O=C(CCl)Nc1ccc(Cl)cc1F	49.7%
C=CC(=O)NCc1cc2ccccc2s1	13.3%
CC(NC(=O)Cn1cnc(C#N)n1)c1ccc(F)cc1 (stereo not drawn)	4.98%
CCC(=O)Nc1ccc(C(=O)CCl)cc1	4.09%
CN(C(=O)CCl)C1CC1	-0.367%
CC1(CO)CCCC1Nc1ccc(C#N)nc1 (stereo not drawn)	6.61%

SMILES	Inhibition %
CC(C)CN(C1CC1)S(=O)(=O)C=Cc1ccccc1	13.3%
CCOc1ccc(CN(C)C(=O)CCl)cc1	67.6%
O=C(C1CCOCC1)N1CCC(S(=O)(=O)F)C1 (stereo not drawn)	19.5%
CCn1c(N)c(C(=O)CCl)c(=O)[nH]c1=O	4.93%
CC1(C)CC(OS(C)(=O)=O)CCO1 (stereo not drawn)	8.17%
CCOc1cc(S(=O)(=O)n2ccc(C)n2)ccc1Cl	2.71%
O=C1NC(=O)C(CCS)N1 (stereo not drawn)	26.8%
O=S(=O)(Oc1ccccc1C(F)(F)F)c1c[nH]cn1	10.4%
C=CC(=O)NCC1CCCc2sc(C)nc21 (stereo not drawn)	5.16%
C=CC(=O)N(C)Cc1cc2ccccc2o1	5.57%
O=C(O)Cc1ccc(CS)cc1	58.7%
CC1(C)OB(c2cccc3c2CCC3)OC1(C)C	3.3%
O=C(CCCl)Nc1cccc(Cl)c1	-0.704%
ClCCCc1nc2ccccc2o1	16.4%
O=S(=O)(F)c1ccc(S(=O)(=O)Nc2ccccn2)cc1	5.71%
NCC1CCCCN1C(=O)C=Cc1ccccn1 (stereo not drawn)	1.06%
O=c1[nH]c(-c2ccc(S(=O)(=O)F)cc2)nc2sc3c(c12)CCC3	15.9%
N#Cc1nc(N2CCCC(N3CCNC3=O)C2)ccc1Cl (stereo not drawn)	1.45%
COc1ccc(S(N)(=O)=O)cc1NC(=O)CCl	2.41%
N#Cc1ccc(NS(=O)(=O)C=Cc2ccccc2)cc1	10.5%
COc1ccc(C=C(C#N)C(N)=O)c(Cl)c1OC	3.63%
O=C1OCCC1N1CCN(C(=O)c2cccc(F)c2)CC1 (stereo not drawn)	8.98%
CC1(C)OB(c2cccc3c2CCO3)OC1(C)C	9.99%
N#Cc1cc(N2CCCC2)c2ccccc2n1	3.59%

SMILES	Inhibition %
O=C(O)c1ccc(CS)c(F)c1	82.7%
O=C(O)CN1C(=O)CSC1=O	17.6%
CNC(=O)c1ccc(NC(=O)CCl)cc1	16.6%
Cc1cnccc1NS(=O)(=O)c1ccc(S(=O)(=O)F)cc1	18.9%
O=C(O)c1ccc(NS(=O)(=O)C=Cc2ccccc2)cc1	6.88%
CC(=O)c1ccc(S(=O)(=O)F)cc1	34.9%
Cc1noc(C)c1C(=O)CCl	13.5%
Cc1ccc(NC(=O)CN2CCSC2=O)cc1C	1.36%
NC(=O)c1ccc(NC(=O)CCl)cc1	35.3%
N#Cc1ccc(N2CCCC(C(N)=O)C2)cn1 (stereo not drawn)	6.47%
CC(=O)N1CCc2sc(C(=O)CCl)cc2C1	73.5%
Cc1cc(C)cc(NC(=O)CCl)c1	11.3%
O=C(CCCCl)N1CCCCC1	2.86%
O=C(CCl)Nc1cc(Cl)ccc1C(=O)O	47.9%
O=C(c1cccs1)N1CCCC(S(=O)(=O)F)C1 (stereo not drawn)	73.5%
O=C(CCl)Nc1ccc(Cl)cc1	60.3%
Cc1cc(B2OC(C)(C)C(C)(C)O2)on1	27.5%
COC(=O)c1sccc1NC(=O)CCl	3.83%
Cc1cc(C=C(C#N)C(=O)O)c(C)n1CC(C)C	8.48%
Cc1nc(NS(=O)(=O)c2ccc(S(=O)(=O)F)cc2)no1	22.7%
O=C(Nc1ccc(CNC(=O)n2ccnc2)cc1)C1CC1	92.1%
